Several values for one entry are separate records, joined by “and”; a condition that tells them apart may be missing. Identical values can stand only once. Records with an inconclusive call do not appear. Activity calls are given as the source filed them. Unless noted, calls come from the whole dose curve; as a rule, active = well fitted curve in the direction sought with a large enough effect; inconclusive = small, poorly fitted or top-dose-only effect, or another doubt; inactive = no such curve, though single readings can be large; an effect the other way counts as inactive or inconclusive.
Tests used:
[1] = molecular target: Arylsulfatase A (Homo sapiens) (UniProt P15289); experiment: qHTS screen for enhancers of Arylsulfatase A (ASA1): LOPAC Validation Assay (AID 720538); note: potency is the fitted concentration of half-maximal effect
Sequence of Arylsulfatase A (Homo sapiens) (P15289 whole entry, looked up): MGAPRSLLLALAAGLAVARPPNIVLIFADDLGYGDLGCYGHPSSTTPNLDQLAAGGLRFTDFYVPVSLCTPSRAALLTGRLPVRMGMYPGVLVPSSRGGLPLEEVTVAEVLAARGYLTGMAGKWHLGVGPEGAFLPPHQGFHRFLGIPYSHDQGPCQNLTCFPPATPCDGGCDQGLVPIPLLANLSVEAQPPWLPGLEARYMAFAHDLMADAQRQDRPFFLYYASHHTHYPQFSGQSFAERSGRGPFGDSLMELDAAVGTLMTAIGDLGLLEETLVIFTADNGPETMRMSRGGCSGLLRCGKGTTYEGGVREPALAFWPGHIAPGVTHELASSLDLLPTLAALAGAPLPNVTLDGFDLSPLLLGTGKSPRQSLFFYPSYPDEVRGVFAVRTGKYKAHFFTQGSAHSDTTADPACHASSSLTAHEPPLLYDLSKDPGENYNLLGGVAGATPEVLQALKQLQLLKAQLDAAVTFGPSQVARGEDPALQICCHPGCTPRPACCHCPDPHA
Procedure, shortened: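 First, ASA-I179S fibroblasts from an MLD patient adhered for 6 hrs. Next, compounds were added for 48h. Then pNCS substrate (0.5mM final) with lysis buffer reacted 14h at room temperature before NaOH stop and fluorescence measurement.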

[2] = qHTS for compounds that reverse cellular toxicity of Amyloid beta (A-beta) peptide in yeast: LOPAC Validation Assay (AID 720559); conditions: Potency: rescue of growth toxicity;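 note: plate controls were DMSO for no effect and equimolar ferric chloride plus clioquinol rescue for full effect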
Procedure, shortened: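 Activity is expressed relative to DMSO and an equimolar ferric chloride/clioquinol mix. Compounds were pinned into medium with A-beta-expressing yeast, grown 48 hr at 30 C, then read by absorbance at 600 nm.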

[3] = qHTS for Activators of Parkin Expression: LOPAC Validation Assay (FLuc Reporter) (AID 720573;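 note: 0% = DMSO and 100% = positive control compounds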)
Procedure, shortened: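 A neuronal cell line harbouring FLuc and NLuc reporters behind the Parkin promoter was exposed to compounds for 24 h. Firefly luciferase signal, measured after 10 min with detection reagent, was scaled to DMSO and positive-control wells.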

[4] = molecular target: T1, Hexokinase-4 (Homo sapiens) + Glucokinase regulatory protein (Homo sapiens) (UniProt P35557+Q14397); experiment: qHTS assay for inhibitors of recombinant human GCK-GKRP interaction: Diaphorase-coupled assay (AID 743205)
T1 sequence (P35557 whole entry, looked up): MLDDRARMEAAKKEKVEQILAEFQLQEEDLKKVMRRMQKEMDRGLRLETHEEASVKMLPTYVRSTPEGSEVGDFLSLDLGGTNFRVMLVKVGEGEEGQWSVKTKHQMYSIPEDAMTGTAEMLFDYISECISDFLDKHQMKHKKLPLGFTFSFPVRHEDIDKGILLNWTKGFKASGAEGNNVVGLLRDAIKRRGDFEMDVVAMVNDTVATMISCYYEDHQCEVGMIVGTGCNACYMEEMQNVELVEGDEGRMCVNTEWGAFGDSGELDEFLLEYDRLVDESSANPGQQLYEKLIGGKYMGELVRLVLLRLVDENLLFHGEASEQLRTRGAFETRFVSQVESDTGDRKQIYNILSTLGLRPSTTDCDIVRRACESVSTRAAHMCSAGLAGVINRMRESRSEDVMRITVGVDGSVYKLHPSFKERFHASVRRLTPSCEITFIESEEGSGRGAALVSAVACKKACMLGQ
T1 sequence (Q14397 whole entry, looked up): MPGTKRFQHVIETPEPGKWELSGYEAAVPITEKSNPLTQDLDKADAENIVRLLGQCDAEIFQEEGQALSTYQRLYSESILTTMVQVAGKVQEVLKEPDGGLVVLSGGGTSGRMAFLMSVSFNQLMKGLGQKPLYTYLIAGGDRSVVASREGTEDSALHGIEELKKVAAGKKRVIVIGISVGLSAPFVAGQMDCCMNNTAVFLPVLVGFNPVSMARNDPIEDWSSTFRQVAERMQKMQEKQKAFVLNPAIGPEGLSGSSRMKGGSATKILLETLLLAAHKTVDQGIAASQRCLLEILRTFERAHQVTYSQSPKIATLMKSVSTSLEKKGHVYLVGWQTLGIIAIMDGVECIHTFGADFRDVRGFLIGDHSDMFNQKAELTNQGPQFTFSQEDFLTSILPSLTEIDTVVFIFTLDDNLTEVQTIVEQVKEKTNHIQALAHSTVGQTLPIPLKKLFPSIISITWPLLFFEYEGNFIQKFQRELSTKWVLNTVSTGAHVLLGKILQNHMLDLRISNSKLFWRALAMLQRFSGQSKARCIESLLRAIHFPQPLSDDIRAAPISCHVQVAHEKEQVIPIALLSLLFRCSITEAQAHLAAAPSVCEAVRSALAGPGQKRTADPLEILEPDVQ
Procedure, shortened: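 Inhibitors of the GCK–GKRP complex relieve GKRP suppression of GCK, detected through a G6PDH–diaphorase cascade reducing resazurin. Human GST-GCK and FLAG-GKRP are used at 10 nM with 5 mM glucose and 0.4 mM ATP.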

[5] = molecular target: T1, Hexokinase-4 (Homo sapiens) + Glucokinase regulatory protein (Homo sapiens); experiment: qHTS assay for inhibitors of recombinant human GCK-GKRP interaction: ADP-Glo assay (AID 743206);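 note: plate controls were DMSO plus enzyme for no effect and no enzyme for full effect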
Procedure, shortened: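 GST-GCK and FLAG-GKRP (15 nM each in the dispensed mix, with 2 uM S6P) react with 0.4 mM ATP and 5 mM glucose (final) in Hepes pH 7.6 for 60 min at room temperature. ADP is measured by ADP-Glo luminescence.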

[6] = molecular target: T1, Hexokinase-4 (Homo sapiens) + Glucokinase regulatory protein (Homo sapiens); experiment: qHTS assay for inhibitors of recombinant human GCK-GKRP interaction: HTRF assay (AID 743207);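 note: 0% = DMSO with GCK present and -100% = DMSO wells lacking GCK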
Procedure, shortened: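 Steps: dispense GCK–GKRP complex (5 nM each, GST- and FLAG-tagged) with 2 uM S6P; pin in compounds; add XL665/Eu-cryptate-labelled antibodies; incubate 60 min at room temperature; read time-resolved FRET at 665 and 615 nm.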

[7] = qHTS Assay for Identifying Gametocytocidal Compounds (AID 743244); note: potency is the fitted concentration of half-maximal effect;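 for max response: % is set by controls: 0 for no effect and ±100 for the full control effect; actives lower the fluorescent signal which means gametocytes are killed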; conditions: P. falciparum 3D7 stage III-V gametocytes, alamarBlue, 72 h; max response: hits give low values
Procedure, shortened: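 Fluorescence at Ex 525/Em 598 nm, recorded 24 h after alamarBlue addition, reports residual metabolic activity of 3D7 gametocytes (stages III–V) following 72 h compound exposure at 37 °C, 5% CO2.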

[8] = qHTS for Activators of Parkin Expression: LOPAC Validation Assay (NLuc Reporter) (AID 720572;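 note: 0% = DMSO and 100% = positive control compound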)
Procedure, shortened: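 Neuronal line stably carrying a FLuc/NLuc coincidence reporter under the Parkin promoter, seeded 24 h, then dosed in 7-point series for 24 h at 37 C. NLuc luminescence read after FLuc; normalized to DMSO and positive control (100%).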

[9] = qHTS assay for small molecule agonists of the antioxidant response element (ARE) signaling pathway measured by Nrf2-dependant transcriptional activity (AID 720636; active = well fitted curve in the direction sought with a large enough effect in the repeat runs; an effect the other way counts as inactive or inconclusive; note: potency is the fitted concentration of half-maximal effect)
Procedure, shortened: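 In HepG2 cells engineered with an Nrf2-responsive luciferase gene, ARE induction was quantified as luminescence after 16 hr compound treatment at 37 C.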

[10] = qHTS assay for small molecule agonists of the antioxidant response element (ARE) signaling pathway measured by Nrf2-dependant transcriptional activity - cell viability counter screen (AID 720653; active = well fitted curve in the direction sought with a large enough effect in the repeat runs; an effect the other way counts as inactive or inconclusive; note: % is set by controls: 0 for no effect and ±100 for the full control effect); conditions: ARE-bla HepG2 viability, CellTiter-Glo ATP luminescence, 16 h; max response: hits give low values
Procedure, shortened: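 ARE-bla HepG2 cells (2,000/well) rested 5 hrs at 37C/5% CO2, then exposed to compounds in DMSO for 16 hrs. Viability was read in the same wells as intracellular ATP by luminescence, 30 min at room temperature after reagent addition.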

[11] = qHTS assay for cell viability of HEK293 cells (AID 743288); conditions: ATP luminescence (CellTiter-Glo), 18 h; max response: hits give low values; note: % is set by controls: 0 for no effect and ±100 for the full control effect; nearly all actives have a fitted effect of over 50% in size
Procedure, shortened: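 The Tox21 protocol used parental HEK293 cells treated for 18 h at 37 C with compounds delivered by pintool; ATP-coupled luminescence after 30 min at room temperature gave viability.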

[12] = qHTS assay for cell viability of the p53RE-bla HCT-116 cell line (AID 743292); note: % is set by controls: 0 for no effect and ±100 for the full control effect; nearly all actives have a fitted effect of over 55% in size
Procedure, shortened: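 Intracellular ATP of p53RE-bla HCT-116 cells measured by luciferase luminescence following 16 h compound incubation at 37 C; DMSO-only wells served as vehicle controls.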

Cn1cc(C2=C(c3ccc(Cl)cc3Cl)C(=O)NC2=O)c2ccccc21
inactive: Potency [1] | Potency [2] | Potency [3] | outcome [4] | Potency [5] | Potency [6] | max response [7] 6.65%

C[N+]1(C)C2CC(OC(=O)[C@H](CO)c3ccccc3)CC1C1OC12 (stereo not given in full)
inactive: Potency [2] | Potency [8] | Potency [3] | outcome [4] | Potency [5] | Potency [6] | max response [7] -7.69% and 8.7%

O=C1C(SCCO)=C(SCCO)C(=O)c2ccccc21
inactive: Potency [1] | Potency [2] | Potency [3] | outcome [4] | Potency [5]
active: Potency [7] 1.41 µM

Oc1cc(O)cc(/C=C/c2ccc(O)c(O)c2)c1
active: Potency [1] 23.9 µM
inactive: Potency [2] | outcome [4] | Potency [5] | Potency [6]

Oc1ccc(C2CNCc3sccc32)cc1O (stereo not given)
inactive: Potency [2] | Potency [8] | Potency [3] | outcome [4] | Potency [5]

CCCN(CC1CC1)c1nc(C)nc(Nc2c(Cl)cc(Cl)cc2Cl)c1Cl
inactive: Potency [1] | Potency [2] | Potency [3] | outcome [4] | Potency [5] | max response [7] 18.2%

O=C(Nc1ccccc1)c1cc([N+](=O)[O-])ccc1Cl
inactive: Potency [2] | Potency [8] | Potency [3] | max response [10] -18.4% | outcome [4] | Potency [5] | Potency [6] | max response [7] -5.62% | max response [11] -11.7% | Potency [12]
active: Potency [9] 3.06 µM

CN(C)c1nc(N)c(C(=O)N=C(N)N)nc1Cl
inactive: Potency [1] | Potency [2] | Potency [3] | outcome [4] | Potency [5] | Potency [6] | max response [7] 11%

CN1[C@@H](CC(=O)c2ccccc2)CCC[C@H]1C[C@H](O)c1ccccc1
inactive: Potency [2] | Potency [8] | Potency [3] | outcome [4] | Potency [5] | Potency [6]

Nc1nc(Nc2ccccc2)nc2c1ncn2[C@@H]1O[C@H](CO)[C@@H](O)[C@H]1O
inactive: Potency [1] | Potency [2] | Potency [3] | outcome [4] | Potency [5] | Potency [6] | max response [7] 17.1%

COc1ccccc1N1CCN(CCN(C(=O)c2ccc(I)cc2)c2ccccn2)CC1
inactive: Potency [1] | Potency [2] | Potency [3] | outcome [4] | Potency [5] | max response [7] 4.76%

N#C/C(=C\c1ccc(O)c(O)c1)C(=O)NCc1ccccc1
inactive: Potency [2] | Potency [8] | Potency [3] | outcome [4] | Potency [5] | Potency [6] | max response [7] 12.2%

From PubChem BioAssay (NCATS)
